Assay results from PubChem BioAssay (NCI).
The panel holds about 79,000 compounds, 15% with a hit somewhere; the sample as a whole holds those more often. Activity calls are given as the source filed them. Rule as the data show it: active = growth inhibition above about 70%; inactive = the rest.

Assays:
[1] = NCI Yeast Anticancer Drug Screen. Data for the rad50 strain (AID 155);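 also: 0% = growth of vehicle-only cultures of the same strain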; details: S. cerevisiae rad50 strain growth inhibition; at 50.0 µM; active compounds read high
In short: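 DNA repair mutant yeast, compound exposure, growth read-out; inhibition is taken relative to vehicle.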

[2] = NCI Yeast Anticancer Drug Screen. Data for the mec2-1 strain (AID 157); details: S. cerevisiae mec2-1 strain, at 50.0 µM, active compounds read high
In short: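 Vehicle-treated cultures served as reference for growth inhibition of compound-exposed mec2-1 yeast.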

[3] = NCI Yeast Anticancer Drug Screen. Data for the sgs1 mgt1 strain (AID 161);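 also: 0% = growth of cultures given vehicle only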; details: S. cerevisiae sgs1 mgt1 strain, at 50.0 µM, active compounds read high
In short: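 Genetically altered yeast, compound exposure, growth inhibition relative to vehicle.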

[4] = NCI Yeast Anticancer Drug Screen. Data for the cln2 rad14 strain (AID 165);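 also: 0% = growth equal to vehicle treated cultures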; details: S. cerevisiae cln2 rad14 strain, at 50.0 µM, active compounds read high
In short: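 Each compound was tested on cln2 rad14 yeast. Inhibition of growth was calculated against vehicle-exposed controls.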

[5] = NCI Yeast Anticancer Drug Screen. Data for the bub3 strain (AID 167); details: S. cerevisiae bub3 mutant strain, at 50.0 µM, active compounds read high
In short: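 In this screen, a yeast mutant lacking normal mitotic checkpoint function is challenged with compound. Relative growth versus vehicle gives the inhibition value.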

[6] = NCI Yeast Anticancer Drug Screen. Data for the mlh1 rad18 strain (AID 175); details: S. cerevisiae mlh1 rad18 strain growth inhibition; at 50.0 µM; active compounds read high
In short: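 Vehicle-treated cultures served as the reference for growth inhibition in a yeast strain carrying DNA damage repair alterations exposed to each compound.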

Measured: growth inhibition

COC1(NS(=O)(=O)c2ccc(C)cc2)CC1
inactive: [1] -43.8% | [2] -25.2% | [3] -12.1% | [4] -39.1% | [5] 10.4% | [6] -3.85%

c1ccc(C2=Nc3ccccc3C(c3ccccc3)=Nc3ccccc32)cc1
inactive: [1] 1.05% | [2] 3.7% | [3] -8.95% | [4] -18.5% | [5] -1.8% | [6] 2.05%

CCOc1ccccc1C=Nc1cc(C(C)C)c(O)cc1C
inactive: [1] -10.2% | [2] -17.2% | [3] 5.6% | [4] -4.6% | [5] 0.85% | [6] -12.3%

Cc1cccc(Nc2nc(NNC(=O)Cc3ccccc3)nc(NNC(=O)c3ccncc3)n2)c1
inactive: [1] 17.4% | [2] -12.9% | [3] 42.2% | [4] 33.4% | [5] 22.6% | [6] 18.8%

O=C(CCBr)OCCOc1ccccc1
inactive: [1] 1.55% | [2] -3.6% | [3] 4.2% | [4] -39.8% | [5] 4.95% | [6] 2.7%

C/C=C/C(=O)NN
inactive: [1] 13.3% | [2] 7.85% | [3] -4.65% | [4] -21.2% | [5] -2.9% | [6] 25.8%

NCCCCC(N)C(=O)O.[Cu+2] (centres undefined)
inactive: [1] -13.6% | [2] 3.95% | [3] -4.9% | [4] -6% | [5] -11.8% | [6] -22.8%

CC12CCC[C@@](C)(C(=O)OC3OC(CO)C(O)C(O)C3O)[C@H]1CCC13CC4CC(OC4(CO)[C@H]1O)[C@@H]23 (some centres undefined)
inactive: [1] -8.45% | [2] -26.1% | [3] -20.9% | [4] -18.8% | [5] -20.7% | [6] -17.9%

CCc1ccc(NC(C)=O)cc1C
inactive: [1] -9.5% | [2] 11.7% | [3] -0.95% | [4] 27% | [5] -1.15% | [6] -9.9%

CC1(n2[nH]c(=O)n(-c3ccccc3)c2=O)Cn2c(=O)n(-c3ccccc3)c(=O)n2-c2ccccc21 (centres undefined)
inactive: [1] -49.2% | [2] -0.3% | [3] -1% | [4] 18.7% | [5] -5.2% | [6] 9.1%

Cc1cc2c(cc1C)C(C)(C)c1c(nc(N)[nH]c1=O)N2C
inactive: [1] 3.7% | [2] -1.1% | [3] 20.5% | [4] -15.7% | [5] -0.45% | [6] 1.7%

CCOC(=O)c1c(Br)c(-c2ccc(OC)cc2)c(Br)n1C
inactive: [1] -12.8% | [2] 9.8% | [3] -22.2% | [4] -48% | [5] -39% | [6] -5.95%

CN1C(=O)C2CC(=O)N(Cc3ccccc3)C(=O)C2C1=O (centres undefined)
inactive: [1] 0.5% | [2] -16.1% | [3] -1.05% | [4] 9.3% | [5] -5.4% | [6] -1.35%

NCCNCCCNCCN
inactive: [1] 7.85% | [2] -2.4% | [3] 7.95% | [4] -2.45% | [5] 27.4% | [6] 6.45%

O=[S@]1Nc2cc(N=Nc3ccccc3)ccc2S1
inactive: [1] -3.45% | [2] 16.1% | [3] 0.15% | [4] -10.5% | [5] -5.05% | [6] -12.1%

O=S(=O)(SC(S(=O)(=O)c1ccccc1)S(=O)(=O)c1ccccc1)c1ccccc1
active: [5] 72.6%
inactive: [1] 13.2% | [2] 9.35% | [3] 39.4% | [4] 1% | [6] 39.2%

COC(=O)C(C#N)(CCc1ccc([N+](=O)[O-])cc1)CCc1ccc([N+](=O)[O-])cc1
inactive: [1] 14.8% | [2] -4.25% | [3] 3% | [4] -6.7% | [5] 5.6% | [6] 25.9%

O/N=C/c1ccc(O)c(O)c1
inactive: [1] 16.4% | [2] -7.35% | [3] -4.05% | [4] -0.7% | [5] 10.8% | [6] 4.75%

CCOC(=O)C1=C(C)c2ccccc2OC1C(=O)O (centres undefined)
inactive: [1] 4.55% | [2] 11.1% | [3] 16.8% | [4] -23.4% | [5] -13.1% | [6] -10.3%

O=C1CCCC1CN1CCCCC1 (centres undefined)
inactive: [1] 3.25% | [2] -31.8% | [3] -13.7% | [4] 8.5% | [5] 22.1% | [6] -7.25%

CCOC(=O)NC(=O)c1cn(C2OC(COC(=O)CCCCCCCCC(=O)OCC3OC(n4cc(C(=O)NC(=O)OCC)c(=O)[nH]c4=O)C4OC(C)(C)OC34)C3OC(C)(C)OC32)c(=O)[nH]c1=O (centres undefined)
inactive: [1] -42.9% | [2] -39.5% | [3] -27.9% | [4] 10.9% | [5] -16.1% | [6] -24.9%

CCN(CC)CCOC1(Cc2ccccn2)CCCCC1
inactive: [1] 1.2% | [2] 15.2% | [3] 6.7% | [4] 21.3% | [5] -0.4% | [6] -9.75%

N#CC(C#N)=NO (tested in a mixture with another compound)
inactive: [1] 11.8% | [2] 6.6% | [3] -7.7% | [4] -0.75% | [5] 5.3% | [6] 5.75%

NNC(=O)/C(=C/c1cccc([N+](=O)[O-])c1)NC(=O)c1ccccc1
inactive: [1] -41.4% | [2] -25.4% | [3] -15.9% | [4] 7.5% | [5] -16.4% | [6] -24.1%

CC1(C)C(=O)C(C)(C)C1=NN
inactive: [1] 7.5% | [2] 11.8% | [3] -4.45% | [4] 3% | [5] -4.9% | [6] 23.9%

CCCCC1C/C=C/C=C/C=C/C=C/C(OC2OC(C)C(O)C(N)C2O)CC2OC(O)(CC(O)CC3OC3/C=C/C(=O)O1)CC(O)C2C(=O)O (centres undefined)
inactive: [1] 30.6% | [2] 9.5% | [3] 2.75% | [4] 17.6% | [5] -1.7% | [6] 11.2%

O=C(Nc1nc2ccccc2n1Cc1ccc(Cl)cc1)C(=O)NC12CC3CC(CC(C3)C1)C2
inactive: [1] -9% | [2] -24.5% | [3] 1% | [4] -0.6% | [5] 6.8% | [6] -8.6%

COC1OC(CO)C(O)C(NC(=O)[C@H](Cc2ccccc2)NC(=O)OCc2ccccc2)C1O (some centres undefined)
inactive: [1] 16.6% | [2] 0.75% | [3] 0.95% | [4] 8.65% | [5] 0.45% | [6] 14%

Cc1ccc(N=C=S)cc1Cl
inactive: [1] 6.75% | [2] 9.65% | [3] 32.4% | [4] 6.55% | [5] 15.8% | [6] 27.9%

Cc1cc(NCCN(C(C)C)C(C)C)nc(Nc2nc3cc(Cl)c(Cl)cc3[nH]2)n1
inactive: [2] 39.2% | [4] 11.7% | [5] 23.1% | [6] 55.6%
active: [1] 75.8% | [3] 77.8%

CC(=O)NC1C(O)C(NC(C)=O)C(OC(C)=O)C(OC(C)=O)C1OC(C)=O (centres undefined)
inactive: [1] 33.4% | [2] -9.7% | [3] 4.1% | [4] -15.4% | [5] -0.15% | [6] 1.35%

CN1CCC/C1=C/C(=O)c1ccccc1[N+](=O)[O-]
inactive: [1] 2.9% | [2] -0.1% | [3] -0.65% | [4] -28.3% | [5] 9.6% | [6] -11.7%

C#CCI
inactive: [1] 20.9% | [2] 6.5% | [3] 6.95% | [4] 33.9% | [5] 7.35% | [6] 17.5%

CC(C)(C)C1=CC(=C(c2ccc(-c3c4nc(c(-c5ccc(C(=C6C=C(C(C)(C)C)C(=O)C(C(C)(C)C)=C6)c6cc(C(C)(C)C)c(O)c(C(C)(C)C)c6)cc5)c5ccc([nH]5)c(-c5ccc(C(=C6C=C(C(C)(C)C)C(=O)C(C(C)(C)C)=C6)c6cc(C(C)(C)C)c(O)c(C(C)(C)C)c6)cc5)c5nc(c(-c6ccc(C(=C7C=C(C(C)(C)C)C(=O)C(C(C)(C)C)=C7)c7cc(C(C)(C)C)c(O)c(C(C)(C)C)c7)cc6)c6ccc3[nH]6)C=C5)C=C4)cc2)c2cc(C(C)(C)C)c(O)c(C(C)(C)C)c2)C=C(C(C)(C)C)C1=O
inactive: [1] 4.7% | [2] 2.6% | [3] -1.75% | [4] -38.6% | [5] -3.9% | [6] 14.4%

CC(=O)OCC(=O)c1ccccc1
inactive: [1] -10.8% | [2] 6.65% | [3] -3.8% | [4] -4.15% | [5] 30.5% | [6] -13.6%

O=C(O)CCc1ccc2c(c1)OCO2
inactive: [1] -2.1% | [2] -24.1% | [3] -5.85% | [4] -5.4% | [5] -34.1% | [6] -11.4%

C/C(=C/C=C(c1ccccc1)c1ccccc1)C1CCC2C3CCC4CC5CCC4(C)C3(O5)C(=O)CC12C (centres undefined)
inactive: [2] 60.6%
active: [1] 89.6% | [3] 73% | [4] 83% | [5] 93.3% | [6] 92.8%

CN=C(N)N/N=C(\c1ccccc1)c1ccc(Cl)cc1
inactive: [1] 43.4% | [2] 11.6% | [3] 43.1% | [4] 3.55% | [5] 34.6%
active: [6] 72.9%

CC(=O)OC1C(=O)OC(=O)C1OC(C)=O (centres undefined)
inactive: [1] 9.6% | [2] 0.9% | [3] 8.1% | [4] 5.25% | [5] 6.05% | [6] -3.85%
